Bioassay records from PubChem.
UHRF1 MBD2 ctr: UHRF1 methylated DNA binding inhibitors, primary screen, counter-screen for MBD2 inhibitor project, biochemical, TR-FRET, human UHRF1, single concentration; E3 ubiquitin-protein ligase UHRF1 (Homo sapiens), Q96T88; UHRF1 binding to methylated oligo; inhibition, % at 4.4 µM; 370,000 tested, 0.75% active; AID 687016, 2013; in the data active = inhibition above about 21%;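 note: UHRF1 SRA domain binding a hemimethylated CpG hairpin DNA probe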
LEDGF integ inh: blockers of LEDGF/p75-dependent integrase strand transfer – biochemical, TR-FRET, high throughput, primary screen. TR-FRET IN-LEDGF/p75 DNA integration, Eu/Cy5. inhibition, % at 3.7 µM. 370,000 tested, 0.64% active. AID 743269, 2014;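 active = inhibition above the screen-wide mean plus 3 SD, cut at about 13% in these data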;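 note: signal is the Cy5 over europium emission ratio at 671 and 618 nm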
MBD2 inh: inhibitors of MBD2 binding to methylated DNA, primary screen, biochemical, TR-FRET, DNA-binding domain, human; 370,000 tested, 0.31% active; AID 686964, 2013; MBD2 binding to methylated oligonucleotide; inhibition, % at 4.4 µM; in the data active = inhibition above about 13%
Target sequence (Q9UBB5 whole entry, looked up, the tested form may be a part): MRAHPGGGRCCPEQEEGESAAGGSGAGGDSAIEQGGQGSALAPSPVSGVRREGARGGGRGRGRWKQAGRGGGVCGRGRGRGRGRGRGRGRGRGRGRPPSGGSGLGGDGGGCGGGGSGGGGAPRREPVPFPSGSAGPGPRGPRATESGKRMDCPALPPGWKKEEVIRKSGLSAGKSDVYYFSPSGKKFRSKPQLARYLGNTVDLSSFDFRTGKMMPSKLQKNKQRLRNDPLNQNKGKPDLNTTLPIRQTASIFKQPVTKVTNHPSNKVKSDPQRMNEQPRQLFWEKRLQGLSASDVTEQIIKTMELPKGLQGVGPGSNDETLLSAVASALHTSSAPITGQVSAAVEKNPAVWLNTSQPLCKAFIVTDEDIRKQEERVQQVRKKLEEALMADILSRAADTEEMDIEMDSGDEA
PRMT1 FP inh: PRMT1 methyltransferase inhibitors, primary screen, biochemical, fluorescence polarization | recombinant PRMT1, activity-based probe fluorescence polarization | 370,000 tested, 1.3% active | Protein arginine N-methyltransferase 1 (Homo sapiens), Q99873 | inhibition, % at 2.79 µM;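 active = inhibition above about 21% made by adding two undisclosed values, limit read from the data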
PRMT1 confirm: PRMT1 methyltransferase inhibitors, confirmation, biochemical, fluorescence polarization, triplicate; shares compounds with PRMT1 FP inh; recombinant His-PRMT1, activity-based probe fluorescence polarization; inhibition, % at 2.79 µM; 3,300 tested, 42% active; AID 687036, 2013;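 active = mean inhibition across replicates above the hit cutoff derived for the earlier primary screen, cut at about 22% in these data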
Numbers stand for hits; i = inactive; nt = no result given. Only some compounds are listed: those with a hit (about 2.5% of all), similar ones and a draw of the others.

SMILES	UHRF1 MBD2 ctr	LEDGF integ inh	MBD2 inh	PRMT1 FP inh	PRMT1 confirm
CSc1nnc(N2C(=O)C(O)=C(C(=O)c3ccco3)C2c2ccc(F)cc2)s1 (configuration not stated)	i	i	i	43.5	i
CC(=O)Nc1ccc(CN(C)c2c(C)nc3ccc(C(=O)N4CCN(c5ccccc5)CC4)cn23)cc1	i	i	i	i	nt
O=C(Cn1sc2ccccc2c1=O)Nc1ccc(Br)cc1	i	i	i	93	81
COc1ccc(COC(=O)C2=C(C)NC(=O)NC2c2ccc(F)cc2)cc1 (configuration not stated)	i	i	i	i	nt
O=C(C=Cc1ccc2c(c1)OCO2)c1ccccc1	i	i	i	i	nt
O=C(CSc1nnc(CNC(=O)c2ccco2)o1)Nc1ccccc1	i	i	i	i	nt
CN(C(=O)CSc1n[nH]c(=O)[nH]c1=O)c1ccccc1	i	i	i	i	nt
Cc1cccc(C)c1N1C(=O)CC(Sc2ccccc2N)C1=O (configuration not stated)	i	i	i	i	nt
CC1(C)CC(=O)C=C(c2ccc(-c3ccc(S(C)(=O)=O)cc3)cc2)C1=O	i	i	i	i	nt
COc1cc(C(=O)NC(=S)N(C)Cc2ccccc2)cc(OC)c1OC	i	i	i	i	nt
CNC[C@@H]1OCc2ccccc2-c2ccccc2C(=O)N([C@@H](C)CO)C[C@@H]1C	i	i	i	i	nt
Cc1ccc2nc(N3C(=O)C(O)=C(C(=O)c4ccco4)C3c3cccs3)sc2c1 (configuration not stated)	i	i	i	34.5	i
CCOC(=O)C1(c2ccccc2)SC(C(=O)OCC)(c2ccccc2)S1 (configuration not stated)	i	i	i	70.6	59.0
Nc1cnccc1C(=O)O	i	i	i	71	i
O=C(CCCCCN1C(=O)c2ccccc2C1=O)Nc1ccc(C(=O)O)cc1	i	i	i	i	nt
CCCCNC(=O)N1CCCC1C(=O)Nc1cccc(OC)c1 (configuration not stated)	i	i	i	i	nt
CCc1ccc(C2=NN(CCC(=O)NCC3CCCO3)C(=O)CC2)cc1 (configuration not stated)	i	i	i	i	nt
CC(C)NC(=O)c1sc2nc3c(c(-c4cccs4)c2c1N)CN(C)CC3	i	i	i	39	i
O=C1COc2ccc(S(=O)(=O)N3CCCCCC3)cc2N1	i	i	i	i	nt
Nc1nc(Sc2ccc([N+](=O)[O-])c3nonc23)c2[nH]cnc2n1	i	i	i	89	84
CCOC(=O)CSc1nnc(NCC(=O)OC)c(=O)[nH]1	i	i	i	56	54
O=c1cc(CN2CCN(c3ccccc3F)CC2)c2ccccc2o1	i	i	i	i	nt
O=C1N(Cc2cccc(Cl)c2)C[C@@H]2C[C@@H](c3ccc4nonc4c3)N3CCC[C@@]123	i	i	i	i	nt
COc1ccc2c(c1OC)C(=O)N1N=C(c3ccc(-c4ccccc4)cc3)CC21 (configuration not stated)	i	i	i	i	nt
COc1cccc(NC(C)C(=O)Nc2cc([N+](=O)[O-])ccc2Cl)c1 (configuration not stated)	i	i	i	i	nt
SMILES	UHRF1 MBD2 ctr	LEDGF integ inh	MBD2 inh	PRMT1 FP inh	PRMT1 confirm
S=C1NC2=C(CCC/C2=C\c2ccccc2)C(c2ccccc2)N1 (configuration not stated)	i	i	i	43	32
CC(=O)[C@@]1(O)Cc2c(O)c3c(c(O)c2[C@H](O[C@H]2C[C@H](N)[C@H](O)[C@H](C)O2)C1)C(=O)c1ccccc1C3=O	94.9	i	105.7	169.5	153.1
Fc1ccccc1-c1n[nH]c(=S)n1N=Cc1ccc(OCc2ccccc2)cc1	i	i	i	i	nt
CCN(C(=O)c1cc(OC)c(OC)c(OC)c1)C1CCCCC1	i	i	i	i	nt
CCCOc1ccc(-c2nc(=S)[nH][nH]2)cc1	i	i	i	45.9	i
COc1ccc(CCNC2CC(=O)N(CCc3ccccc3)C2=O)cc1OC (configuration not stated)	i	i	i	42	i
COc1ccc(OCCC(=O)OCC(=O)c2ccc[nH]2)cc1	i	i	i	i	nt
O=[N+]([O-])c1ccccc1S(=O)(=O)Nc1ccc(S(=O)(=O)Nc2nccs2)cc1	i	i	i	i	nt
COc1ccc(CC(=O)Nc2ncc([N+](=O)[O-])s2)cc1OC	i	i	i	46.6	i
COCCn1c2nc(=O)n(-c3ccccc3)c(=O)c-2nc2ccccc21	i	i	i	115	113
O=C(CSc1nc2nc(-c3cccs3)cc(C(F)(F)F)c2c(=O)[nH]1)NCc1ccco1	i	i	i	30	i
O=c1c2ccccc2sn1-c1ccc(S(=O)(=O)N2CCCC2)cc1	i	i	i	95.2	97.0
S=C(NCc1ccccc1)NCc1cccc(Cl)c1	i	i	i	i	nt
Cc1ccc(S(=O)(=O)N2C[C@H]3C(=O)C[C@@H](c4ccccc4F)N(S(=O)(=O)c4ccc(C)cc4)[C@H]3C[C@H]2c2ccccc2F)cc1	i	i	i	i	nt
CCN=C1SC(CC(=O)NCCc2ccc(OC)cc2)C(=O)N1CC (configuration not stated)	i	i	i	31	i
O=C(C[n+]1cccc(CNC(=O)c2ccc(OC(F)F)cc2)c1)Nc1cc(C(F)(F)F)ccc1Cl	i	i	i	i	nt
S=C(NCc1ccccc1)NNc1nc2ccccc2[nH]1	i	i	i	39.4	67.0
O=C1NC(c2ccccc2)=N/C1=C/c1ccco1	i	i	i	33.9	i
CCc1cc2cc(C)c(C)cc2nc1SCC(=O)NNC(=O)c1ccco1	i	i	i	29	i
CC1=C(C(=O)Nc2ccc(C(=O)NCCCN3CCCCC3)cc2)SCCO1	i	i	i	i	nt
O=C(O)c1ccccc1NS(=O)(=O)c1ccc(N/N=C/c2ccc(O)c(O)c2)c([N+](=O)[O-])c1	i	i	i	32.8	39.9
COc1cc2nc(NCC3CCCO3)n3nc(-c4cccnc4)nc3c2cc1OC (configuration not stated)	i	i	i	i	nt
CC1(C)CC(=O)C(C(O)c2cccc([N+](=O)[O-])c2)C(C)(C)N1 (configuration not stated)	i	i	i	i	nt
CCCN(CCC)C1CC(=O)N(Cc2ccccc2)C1=O (configuration not stated)	i	i	i	76	24
